Source: PubChem BioAssay
In the library only some 5.4% were active in any assay of this set; here they are far more common.
Beta cell apopt – blocks beta cell apoptosis; actives 0.8% (n = 300,000); INS-1E cytokine-induced death, ATP luminescence, 48 h; percent of positive-control rescue, neutral wells zero; protection from apoptosis, % (test concentration not listed);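 active = Every replicate reaches about 75%, or at least half do and their mean reaches it too, limit read from the data; inconclusive = At least half of replicates reach the limit but their mean does not; inactive = Under half of replicates reach the limit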;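 also: 0% = cytokine-treated negative control wells and 100% = positive control rescue; higher means more ATP so stronger rescue from cytokine killing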
MPTP inh – blocks calcium-induced mitochondrial swelling. isolated mouse mitochondria, Ca2+ swelling absorbance, 30 min. inhibition, % at 10 µM. actives 1.4% (n = 360,000). AID 602449;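 active = inhibition of 50% or more, scaled per plate between neutral and stimulator controls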;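 also: 0% = DMSO wells given calcium and 100% = 1 mM EGTA wells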
SKKanGAS inh – blocks kanamycin growth of S. pyogenes SKKanGAS strain; BacTiter-Glo, 6 h; inhibition, % at 7.5 µM; actives 1.3% (n = 300,000); AID 1662;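 active = mean replicate score, as percent of positive control median, at least 50; inconclusive = mean below 50 but one replicate at or above 50; inactive = mean and every replicate below 50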;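 also: strain carries kanamycin resistance gene driven by streptokinase promoter and grows in 40 µg/ml kanamycin; loss of luminescence reflects streptokinase promoter inhibition or plain growth inhibition; 0% = median of DMSO wells and 100% = positive control at its reference dose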
Calb FLC – C. albicans growth modulation with fluconazole; C. albicans CaCi-2 (fluconazole-resistant clinical isolate) + fluconazole, Alamar Blue growth, 48 h; growth inhibition, % (concentration not given with the values); actives 0.57% (n = 300,000);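 active = growth inhibition above about 58% in most replicates, limit read from the data, passing the limit was not always enough; inconclusive = exactly half the replicates above a set limit; inactive = most replicates below a set limit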;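 also: all wells also contain fluconazole at 8 µg/ml as a sub-toxic cotreatment; 0% = median of DMSO wells and 100% = median of geldanamycin control wells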
Mdm2 MdmX PPI – inhibitors of human Mdm2/MdmX interaction | O15151+Q00987 | SaOS-2 split-luciferase Mdm2/MdmX complementation, luminescence | inhibition, % at 8 µM | actives 3% (n = 330,000);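 active = inhibition of at least 50% at 8 µM in the primary screen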
Target sequence (O15151 whole entry, looked up): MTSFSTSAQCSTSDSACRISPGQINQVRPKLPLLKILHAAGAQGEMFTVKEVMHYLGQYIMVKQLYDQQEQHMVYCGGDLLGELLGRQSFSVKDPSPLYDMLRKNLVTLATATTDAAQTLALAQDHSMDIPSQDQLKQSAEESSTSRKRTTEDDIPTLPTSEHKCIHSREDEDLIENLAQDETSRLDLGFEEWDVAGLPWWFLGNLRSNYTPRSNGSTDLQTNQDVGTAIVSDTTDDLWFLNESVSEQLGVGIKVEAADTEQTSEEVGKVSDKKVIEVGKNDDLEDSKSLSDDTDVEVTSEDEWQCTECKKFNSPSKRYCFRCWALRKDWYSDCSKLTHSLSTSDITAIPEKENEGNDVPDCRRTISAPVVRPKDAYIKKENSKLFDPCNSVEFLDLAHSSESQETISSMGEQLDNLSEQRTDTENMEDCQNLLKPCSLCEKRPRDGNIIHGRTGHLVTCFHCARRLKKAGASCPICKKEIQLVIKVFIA
Target sequence (Q00987 whole entry, looked up): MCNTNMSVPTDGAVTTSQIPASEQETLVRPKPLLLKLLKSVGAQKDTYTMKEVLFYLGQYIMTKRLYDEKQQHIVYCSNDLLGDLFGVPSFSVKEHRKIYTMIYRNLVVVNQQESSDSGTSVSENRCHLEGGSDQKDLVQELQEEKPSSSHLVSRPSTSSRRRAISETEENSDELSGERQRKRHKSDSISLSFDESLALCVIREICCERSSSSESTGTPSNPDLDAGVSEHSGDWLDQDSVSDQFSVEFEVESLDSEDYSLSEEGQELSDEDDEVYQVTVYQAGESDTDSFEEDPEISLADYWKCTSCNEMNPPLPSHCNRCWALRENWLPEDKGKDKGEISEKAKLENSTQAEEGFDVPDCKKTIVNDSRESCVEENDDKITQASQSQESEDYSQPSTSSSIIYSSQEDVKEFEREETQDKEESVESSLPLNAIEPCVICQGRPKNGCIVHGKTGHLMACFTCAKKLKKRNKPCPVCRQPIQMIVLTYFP
CSC inhib – blocks cancer stem cells | cancer stem cell-like cells viability, luminescence | inhibition, % at 7.5 µM | actives 1.1% (n = 300,000) | AID 2717; in the data active = inhibition above about 75%; inconclusive = no clear call, values can overlap the other calls; tested in HMLE shEcad cells
Numbers without * were called inactive.

Screening Cc1ccc(S(=O)(=O)Nc2ccc(-c3nnc(SCc4ccccc4Cl)o3)cc2)cc1 returned Beta cell apopt 1.2, MPTP inh 9.8, SKKanGAS inh 8.4, Calb FLC 2.7, Mdm2 MdmX PPI 24.5 and CSC inhib 87.7*.
Screening COc1ccc(CCC(=O)N2c3ccccc3N=C(c3ccc(C(F)(F)F)cc3)C2C(=O)NC(C)(C)C)cc1 (configuration not stated) returned MPTP inh 1.3.
Screening CC1(C)N=C(N)N=C(N)N1c1ccc(OCCCOc2ccccc2)c(Cl)c1 returned Beta cell apopt 102.9*, MPTP inh -1.2, SKKanGAS inh 111.5*, Calb FLC 7.2 and CSC inhib 84.6*.
`COc1ccc(NC(=O)CN2C(=O)NC(C)(c3ccc(C)cc3)C2=O)cn1` (configuration not stated) gave Beta cell apopt -2.7, MPTP inh -0.4, Mdm2 MdmX PPI -31.4 and CSC inhib -8.9.
`CC(Oc1ccccc1)C(=O)NC1C(=O)N2C1SC(C)(C)C2C(=O)O` (configuration not stated) gave Beta cell apopt 3.8, MPTP inh 0.8, SKKanGAS inh 106.0*, Calb FLC -19.6, Mdm2 MdmX PPI 2.1 and CSC inhib 2.1.
Screening CCC(=O)N1c2ccc(S(=O)(=O)CCC(=O)N3CCn4c3nc3ccccc34)cc2CC1C (configuration not stated) returned Beta cell apopt 2.6, MPTP inh 0.2, SKKanGAS inh -3.3, Calb FLC 80.6*, Mdm2 MdmX PPI 42.5 and CSC inhib 4.4.
`C=CCNC(=S)N(Cc1ccccc1)Cc1ccc(F)cc1` gave MPTP inh -0.3, SKKanGAS inh 5.7, Calb FLC -1.5, Mdm2 MdmX PPI -10.7 and CSC inhib -0.2.
`CC(CC(=O)N1CCN(c2cccc(Cl)c2)CC1)S(=O)(=O)c1ccc2c(c1)NC(=O)CO2` (configuration not stated) gave Beta cell apopt 80.4*, MPTP inh 30.1, SKKanGAS inh 1.0, Calb FLC -8.2, Mdm2 MdmX PPI -2.5 and CSC inhib -8.1.
Cc1ccc(C(=O)N/N=C\c2ccc(OC(=O)c3cccc(F)c3)cc2)cn1 was read as MPTP inh 0.4, SKKanGAS inh -0.9, Calb FLC -2.4, Mdm2 MdmX PPI 1.2 and CSC inhib 6.7.
`COc1ccc(CNC(=O)c2ccc(-c3ccccc3)cc2)cc1` gave Beta cell apopt -3.5, MPTP inh 0.5, SKKanGAS inh 0.1, Calb FLC -6.9, Mdm2 MdmX PPI -43.4 and CSC inhib 3.4.
COc1ccc(C(=O)Nc2ncccc2C)cc1S(=O)(=O)N1CCCc2ccccc21 was read as Beta cell apopt 0.0, MPTP inh 0.2, SKKanGAS inh 17.8, Calb FLC -3.5, Mdm2 MdmX PPI 7.9 and CSC inhib 2.8.
CCOC(=O)C(=NCCCN1CCOCC1)NNc1cccc(C(F)(F)F)c1 was read as Beta cell apopt -1.8, MPTP inh 2.4, SKKanGAS inh 4.3, Calb FLC 129.4*, Mdm2 MdmX PPI 2.3 and CSC inhib 85.5*.
Screening CCOC(=O)Cc1csc(NC(=O)CCc2ccc(S(=O)(=O)N3CCOCC3)cc2)n1 returned Beta cell apopt 5.5, MPTP inh -0.3, SKKanGAS inh -10.2, Calb FLC -9.8, Mdm2 MdmX PPI 2.2 and CSC inhib -4.6.
`CCOC(=O)c1sc(NC(=O)Cc2c(F)cccc2Cl)nc1C` gave Beta cell apopt 9.1, MPTP inh 0.3, SKKanGAS inh 12.3, Calb FLC 2.9, Mdm2 MdmX PPI -9.5 and CSC inhib 26.8.
Screening CC(=O)NS(=O)(=O)c1ccc(NC(=O)c2cc3c(=O)n4ccccc4nc3s2)cc1 returned Beta cell apopt 2.5, MPTP inh -0.1, SKKanGAS inh 4.6, Calb FLC -10.7, Mdm2 MdmX PPI 20.6 and CSC inhib -11.3.
`Cc1ccccc1-c1cc(-c2ccccc2O)n[nH]1` gave Beta cell apopt 3.3, MPTP inh -0.2, SKKanGAS inh 54.5*, Calb FLC -8.7, Mdm2 MdmX PPI -163.6 and CSC inhib -4.7.
For Cc1cc(Oc2ccc(-c3ccccc3)cc2)nc(N2CCOCC2)n1 the results were Beta cell apopt 0.9, MPTP inh 2.7, SKKanGAS inh 54.0*, Calb FLC 2.5, Mdm2 MdmX PPI 18.8 and CSC inhib 26.8.
For CCc1cc2c(=O)nc3n(c2s1)Cc1ccccc1/C3=C(/O)c1ccccc1Cl the results were Beta cell apopt 89.2*, MPTP inh 1.5, SKKanGAS inh 25.9, Calb FLC -4.7 and Mdm2 MdmX PPI 46.9.
Screening O=C(NCc1cccnc1)c1ccc(NC(=O)c2cccc([N+](=O)[O-])c2)cc1 returned Beta cell apopt 139.6*, MPTP inh 0.7, SKKanGAS inh -0.9, Calb FLC -3.4, Mdm2 MdmX PPI 10.5 and CSC inhib 24.9.
COc1cc(/C=C2\SC(=S)NC2=O)ccc1OS(=O)(=O)c1ccccc1 was read as Beta cell apopt 112.8*, SKKanGAS inh 23.1, Calb FLC 29.1, Mdm2 MdmX PPI -0.3 and CSC inhib 97.1*.
O=C(OCc1csc(Nc2ccccc2)n1)c1ccc(Cl)cc1 was read as Beta cell apopt -9.2, MPTP inh -0.5, SKKanGAS inh 54.8*, Calb FLC -11.9 and Mdm2 MdmX PPI -16.0.
Screening O=C([O-])c1cc(-c2ccccc2)cc(-c2ccccc2)[n+]1Cc1ccccc1 returned Beta cell apopt 122.4*, SKKanGAS inh 1.9, Calb FLC 0.9, Mdm2 MdmX PPI 17.3 and CSC inhib -0.1.
`COc1ccc(C(CCNCc2ccc(N(C)C)cc2)C(C)C)cc1` (configuration not stated) gave Beta cell apopt 36.7, MPTP inh 45.2, SKKanGAS inh 4.8, Calb FLC -21.9, Mdm2 MdmX PPI 49.2 and CSC inhib 18.6.
CC[C@H]1OC(=O)[C@H](C)[C@@H](O[C@H]2C[C@@](C)(OC)[C@@H](O)[C@H](C)O2)[C@H](C)[C@@H](O[C@@H]2O[C@H](C)C[C@H](N(C)C)[C@H]2O)[C@](C)(O)C[C@@H](C)C(=NOCOCCOC)[C@H](C)[C@@H](O)[C@]1(C)O was read as Beta cell apopt -7.5, MPTP inh -5.0, SKKanGAS inh 107.4*, Mdm2 MdmX PPI 30.5 and CSC inhib 1.0.
O=C(NC(=S)NCc1ccccc1)c1ccccc1F was read as Beta cell apopt -2.8, MPTP inh 0.1, SKKanGAS inh 1.3, Calb FLC 0.9, Mdm2 MdmX PPI -12.6 and CSC inhib -1.9.
CCCCc1c(O)nc(SCC(=O)c2ccccc2)n(-c2ccccc2C)c1=O was read as Beta cell apopt -4.8, MPTP inh 4.0, SKKanGAS inh 9.0, Calb FLC -5.5, Mdm2 MdmX PPI 26.8 and CSC inhib -0.4.
Screening O=[N+]([O-])c1cccc(CP(=O)(c2ccccc2)c2ccccc2)c1 returned Beta cell apopt -2.5, MPTP inh -0.8, Mdm2 MdmX PPI -3.7 and CSC inhib -2.3.
